Source: PubChem (National Center for Advancing Translational Sciences (NCATS))
HEK293 tox: cytotoxicity counter-screen for GLP-1 receptor inverse agonists; 410,000 compounds, 0.13% hits; Potency, µM (titrated, usually from 38.3 µM), inactives show top-dose activity change, negative = inhibition, most hits filed as inhibitors; HEK293 cAMP-luciferase reporter cells, luminescence, 24 h;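 further: loss of luciferase light is scored as toxicity; on the % scale 0 is the no-effect control and ±100 the full control effect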
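Step one: seed cells (200 cells/uL, DMEM with 10% Nu serum, 1% pen-strep). Step two: 12-hour incubation at 37 deg C. Step three: pin 23 nL compound, incubate 24 hr. Step four: add luciferase reagent, read luminescence 12 min later.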
TrxR1 substrate: rat thioredoxin reductase 1 substrate activity; O89049; purified TrxR1 substrate turnover, NADPH consumption readout; Potency, µM (highest dose often 114 µM), without a hit: top-dose activity change, negative = substrate turnover; 390,000 compounds, 0.01% hits; further: on the % scale 0 is the no-effect control and ±100 the full control effect; nearly all actives have a fitted effect of over 50% in size
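Rat TrxR1, dispensed at 90 nM, was prereduced with 400 uM NADPH (final) for 5 min at ~22 deg C, then incubated with compound 15 min before 400 uM selenite. A first-read NADPH fluorescence drop versus no-compound background flagged substrates.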
mIDH1 inhibitor: inhibitors of human mutant IDH1 R132H. AID 602179. 390,000 compounds, 0.093% hits. Potency, µM (titrated, usually from 76.6 µM), for inactives: top-dose activity change, negative = inhibition, hits mostly inhibitors. O75874. IDH1-R132H enzyme, NADPH consumption, diaphorase/resazurin fluorescence; further: on the % scale 0 is the no-effect control and ±100 the full control effect; nearly all actives have a fitted effect of over 65% in size
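IDH1-R132H (0.5 ug/mL dispensed) in pH 7.5 Tris buffer was preincubated 30 min with compound, then given a substrate mix of 0.016 mM NADPH and 2 mM alpha-KG for 80 min at room temperature; remaining NADPH was read by diaphorase/resazurin fluorescence.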
rTrxR1 inhibitor: blocks rat thioredoxin reductase 1; O89049; recombinant rTrxR1, NADPH fluorescence consumption, selenite substrate; 390,000 compounds, 1% hits; Potency, µM (doses to about 114 µM), without a hit: at the top dose activity change, negative = inhibition, usual class: inhibitors; AID 588453; further: on the % scale 0 is the no-effect control and ±100 the full control effect; nearly all actives have a fitted effect of over 65% in size
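Rat TrxR1 (90 nM in the dispensed reagent) was pre-reduced with 400 uM NADPH for 5 min at room temperature, then incubated with compound for 15 min. After 400 uM selenite was added, NADPH fluorescence (Ex 340/Em 450 nm) was followed for 8 min.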
GLP-1R agonist: activates the human GLP-1 receptor | Potency, µM (series often up to 45.6 µM), inactives show at the top dose activation, actives largely listed as activators | 380,000 compounds, 0.007% hits | HEK293 GLP-1R CRE-luciferase, luminescence, 4-6 h; cells express a hypersensitive GLP-1R form | AID 624172; further: % of control where 0% means no effect
Target sequence (P43220 whole entry, looked up): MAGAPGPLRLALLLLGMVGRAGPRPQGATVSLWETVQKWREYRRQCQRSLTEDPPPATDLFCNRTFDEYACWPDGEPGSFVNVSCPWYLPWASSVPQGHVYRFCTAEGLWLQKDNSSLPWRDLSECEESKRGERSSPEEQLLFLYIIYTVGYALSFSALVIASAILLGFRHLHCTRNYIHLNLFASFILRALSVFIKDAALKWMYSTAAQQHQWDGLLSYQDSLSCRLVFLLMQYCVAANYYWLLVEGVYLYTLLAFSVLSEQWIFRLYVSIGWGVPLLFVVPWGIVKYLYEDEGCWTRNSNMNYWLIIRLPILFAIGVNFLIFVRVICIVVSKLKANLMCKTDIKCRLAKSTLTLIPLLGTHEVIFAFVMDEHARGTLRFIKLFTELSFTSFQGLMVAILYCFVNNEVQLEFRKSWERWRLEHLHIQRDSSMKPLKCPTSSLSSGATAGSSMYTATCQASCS
GLP-1R inv ag: GLP-1 receptor (human) inverse agonism. P43220. HEK293 GLP-1R CRE-luciferase, luminescence, 24 h; GLP-1R form is constitutively active. Potency, µM (series often up to 38.3 µM), for inactives: at the top dose activity change, negative = inhibition, most hits filed as inhibitors. 410,000 compounds, 1.6% hits. AID 624417; further: on the % scale 0 is the no-effect control and ±100 the full control effect; nearly all actives have a fitted effect of over 55% in size
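Constitutively active GLP-1R drives a cAMP-responsive luciferase in stably transfected HEK293 cells; test compounds are added after overnight (12 h) attachment and left 24 hr, and signal loss in luminescence marks inhibition.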
Active calls of the source: *; [ ] = dose if it differs, or a comment. Sampled rows, rich in hits. Any-hit rate of the full collection: about 2.7%. The call rests on the fitted dose curve; in most records, active means well fitted curve in the direction sought with a large enough effect; inconclusive means small, poorly fitted or top-dose-only effect, or another doubt; inactive means no such curve, though single readings can be large; an effect the other way counts as inactive or inconclusive. Potency means the concentration at half of the fitted maximal effect.

NNC(=O)Nc1cccc(C(F)(F)F)c1 was read as HEK293 tox 1.4%, TrxR1 substrate 5.7%, mIDH1 inhibitor 0.0%, rTrxR1 inhibitor 25.3%, GLP-1R agonist -0.2% and GLP-1R inv ag 10.3%.
`C=C1C=C(C(F)F)n2ncc(C(=O)NCc3ccc(F)cc3)c2N1` gave TrxR1 substrate 6.4% and rTrxR1 inhibitor 10.7%.
`CCCn1nc(C(=O)Oc2ccc3c(C)cc(=O)oc3c2)c2ccccc2c1=O` gave HEK293 tox 30.7%, TrxR1 substrate 702.2%, mIDH1 inhibitor 2.9%, rTrxR1 inhibitor 50.1µM*, GLP-1R agonist -4.1% and GLP-1R inv ag 14.8%.
Screening CC(=O)c1ccc(NC(=O)CSc2nnc(-c3ccco3)c(-c3ccco3)n2)cc1 returned HEK293 tox -8.9%, TrxR1 substrate -3.1%[57.1 µM], mIDH1 inhibitor 4.0%, rTrxR1 inhibitor 7.08µM*, GLP-1R agonist 24.1% and GLP-1R inv ag 57.8%.
Screening Cc1nc2c(O)c3c(c(O)c2nc1C)C1C=CC3CC1 returned HEK293 tox 5.62µM*, TrxR1 substrate -9.6%, mIDH1 inhibitor 21.4%, rTrxR1 inhibitor inconclusive, GLP-1R agonist -5.2% and GLP-1R inv ag inconclusive.
Screening Oc1ccc(CN2CCC(Cc3ccccc3)CC2)c2cccnc12 returned HEK293 tox inconclusive, TrxR1 substrate -1.5%[57.1 µM], mIDH1 inhibitor -0.8%, rTrxR1 inhibitor -3.9%[57.1 µM], GLP-1R agonist -1.3% and GLP-1R inv ag inconclusive.
Screening COc1ccccc1N1CCN(C(=O)CSc2nc3ccccc3nc2Cc2ccccc2)CC1 returned HEK293 tox -15.0%, TrxR1 substrate 2.3%[57.1 µM], mIDH1 inhibitor 10.4%, rTrxR1 inhibitor 20.7%[57.1 µM], GLP-1R agonist 2.2% and GLP-1R inv ag 11.2µM*.
Screening CC1CCc2c(C(=O)OCC(=O)Nc3cccc(S(=O)(=O)N4CCCCCC4)c3)csc2C1 (stereo unspecified) returned HEK293 tox -2.3%, TrxR1 substrate 2.7%, mIDH1 inhibitor 5.0%, rTrxR1 inhibitor 16.5%, GLP-1R agonist -3.1% and GLP-1R inv ag 2.51µM*.
Screening O=C(NC(=S)Nc1ccc(Oc2ccc(Cl)cc2)cc1)c1ccccc1 returned HEK293 tox inconclusive, TrxR1 substrate -12.0%, mIDH1 inhibitor 6.7%, rTrxR1 inhibitor -33.1%, GLP-1R agonist -5.9% and GLP-1R inv ag 12.6µM*.
`Oc1[nH]c2ccc(Br)cc2c1N=NC(=S)NCC1CCCO1` (stereo unspecified) gave HEK293 tox inconclusive, TrxR1 substrate -2.4%, mIDH1 inhibitor 4.9%, rTrxR1 inhibitor -8.4%, GLP-1R agonist 1.5% and GLP-1R inv ag 13.3%.
`Cc1cc(=O)oc2cc(OC(=O)c3nn(C(C)C)c(=O)c4ccccc34)ccc12` gave HEK293 tox 60.8%, TrxR1 substrate 658.2%, mIDH1 inhibitor 2.6%, rTrxR1 inhibitor 25.1µM*, GLP-1R agonist 0.2% and GLP-1R inv ag 28.6%.
`O=C(COC(=O)C12CC3CC(CC(O)(C3)C1)C2)NCc1ccco1` gave TrxR1 substrate 8.6% and rTrxR1 inhibitor 5.0%.
For Cc1cc(=O)oc2cc(OC(=O)c3ccco3)ccc12 the results were HEK293 tox 14.8%, TrxR1 substrate 54.5%, mIDH1 inhibitor -0.7%, rTrxR1 inhibitor 70.8µM*, GLP-1R agonist 24.0% and GLP-1R inv ag 3.9%.
For COc1cc(NC(=O)N2CCC(CN3CCCCCC3)CC2)cc(OC)c1OC the results were HEK293 tox -1.4%, TrxR1 substrate 4.9%, mIDH1 inhibitor 1.7%, rTrxR1 inhibitor -11.7% and GLP-1R inv ag -10.8%.
For Cc1ccc2oc3c(c(=O)c2c1)C(c1ccc(O)cc1)N(c1nc(C)c(C)s1)C3=O (stereo unspecified) the results were HEK293 tox 1.2%, TrxR1 substrate -5.3%, mIDH1 inhibitor 19.8%, rTrxR1 inhibitor -14.4% and GLP-1R inv ag 0.2%.
`Cc1cccc(-c2nc(CSc3nncn4c3cc3sccc34)c(C)o2)c1` gave HEK293 tox 5.0%, TrxR1 substrate 2.4%, mIDH1 inhibitor -8.4%, rTrxR1 inhibitor 15.2% and GLP-1R inv ag 5.0%.
`COc1ccc2[nH]cc(S(=O)(=O)c3ccc(C)c(C)c3)c(=O)c2c1` gave HEK293 tox -1.8%, TrxR1 substrate 5.2%, mIDH1 inhibitor -2.0%, rTrxR1 inhibitor 5.7% and GLP-1R inv ag 8.1%.
O=C(NC1CC2CCCC(C1)N2C(=O)Nc1ccc(Cl)c(C(F)(F)F)c1)C1CC1 (stereo unspecified) was read as HEK293 tox -15.5%, TrxR1 substrate -2.2%, mIDH1 inhibitor 1.1%, rTrxR1 inhibitor 1.6%, GLP-1R agonist -6.7% and GLP-1R inv ag 10µM*.
O=C(O)/C=C/c1cnc2ccccc2n1 was read as HEK293 tox -5.2%, TrxR1 substrate -2.3%, mIDH1 inhibitor -3.7%, rTrxR1 inhibitor -9.3%, GLP-1R agonist -4.1% and GLP-1R inv ag 16.5%.
Screening COc1ccc(NC(=O)Cn2ncc3c([nH]c4ccccc43)c2=O)cc1Cl returned HEK293 tox -3.0%, TrxR1 substrate 4.2%, mIDH1 inhibitor -6.4%, rTrxR1 inhibitor 21.9% and GLP-1R inv ag 1.2%.
For COc1ccccc1N(O)C1CC(=O)N(c2ccc(F)cc2)C1=O (stereo unspecified) the results were HEK293 tox -8.1%, TrxR1 substrate 0.3%, mIDH1 inhibitor 16.8%, rTrxR1 inhibitor 0.891µM*, GLP-1R agonist 7.9% and GLP-1R inv ag -0.8%.
O=C(Cc1ccccc1)Nc1cccc(NC(=O)c2cccs2)c1 was read as HEK293 tox 14.8%, TrxR1 substrate 7.2%, mIDH1 inhibitor 6.6%, rTrxR1 inhibitor 18.0%, GLP-1R agonist 12.0% and GLP-1R inv ag 12.6µM*.
Screening CC(=O)CSc1nsc(SCC(C)=O)c1C#N returned HEK293 tox -11.4%, TrxR1 substrate -7.3%, mIDH1 inhibitor -2.9%, rTrxR1 inhibitor 70.8µM*, GLP-1R agonist -8.6% and GLP-1R inv ag inconclusive.
Cc1cccc(-c2nc(CS(=O)CC(=O)NC3CCCC(C)C3C)c(C)o2)c1 (stereo unspecified) was read as HEK293 tox -12.6%, TrxR1 substrate -5.0%[57.1 µM], mIDH1 inhibitor 11.3%, rTrxR1 inhibitor 15.8µM*, GLP-1R agonist 0.9% and GLP-1R inv ag inconclusive.
